This note sets out measurements from PubChem BioAssay (Tox21).

Several values for one entry are separate records, joined by “and”; a condition that tells them apart may be missing. Equal values may be shown once. Records with an inconclusive call do not appear. Entries that show only a call come without a potency. Some structures have more than one record in an assay (separate samples or runs), and their calls can disagree. Activity calls are given as the source filed them. Calls follow the shape of the dose curve; as a rule, active = well fitted curve in the direction sought with a large enough effect in the repeat runs; inconclusive = weak or mixed curves; inactive = no such curve, though single readings can be large; an effect the other way counts as inactive or inconclusive.
Also: nearly all actives have a fitted effect of over 50% in size.
Potency is read from the fitted curve at half-maximal effect.

Chain of Voltage-gated inwardly rectifying potassium channel KCNH2 (Homo sapiens) (Q12809 whole entry, looked up): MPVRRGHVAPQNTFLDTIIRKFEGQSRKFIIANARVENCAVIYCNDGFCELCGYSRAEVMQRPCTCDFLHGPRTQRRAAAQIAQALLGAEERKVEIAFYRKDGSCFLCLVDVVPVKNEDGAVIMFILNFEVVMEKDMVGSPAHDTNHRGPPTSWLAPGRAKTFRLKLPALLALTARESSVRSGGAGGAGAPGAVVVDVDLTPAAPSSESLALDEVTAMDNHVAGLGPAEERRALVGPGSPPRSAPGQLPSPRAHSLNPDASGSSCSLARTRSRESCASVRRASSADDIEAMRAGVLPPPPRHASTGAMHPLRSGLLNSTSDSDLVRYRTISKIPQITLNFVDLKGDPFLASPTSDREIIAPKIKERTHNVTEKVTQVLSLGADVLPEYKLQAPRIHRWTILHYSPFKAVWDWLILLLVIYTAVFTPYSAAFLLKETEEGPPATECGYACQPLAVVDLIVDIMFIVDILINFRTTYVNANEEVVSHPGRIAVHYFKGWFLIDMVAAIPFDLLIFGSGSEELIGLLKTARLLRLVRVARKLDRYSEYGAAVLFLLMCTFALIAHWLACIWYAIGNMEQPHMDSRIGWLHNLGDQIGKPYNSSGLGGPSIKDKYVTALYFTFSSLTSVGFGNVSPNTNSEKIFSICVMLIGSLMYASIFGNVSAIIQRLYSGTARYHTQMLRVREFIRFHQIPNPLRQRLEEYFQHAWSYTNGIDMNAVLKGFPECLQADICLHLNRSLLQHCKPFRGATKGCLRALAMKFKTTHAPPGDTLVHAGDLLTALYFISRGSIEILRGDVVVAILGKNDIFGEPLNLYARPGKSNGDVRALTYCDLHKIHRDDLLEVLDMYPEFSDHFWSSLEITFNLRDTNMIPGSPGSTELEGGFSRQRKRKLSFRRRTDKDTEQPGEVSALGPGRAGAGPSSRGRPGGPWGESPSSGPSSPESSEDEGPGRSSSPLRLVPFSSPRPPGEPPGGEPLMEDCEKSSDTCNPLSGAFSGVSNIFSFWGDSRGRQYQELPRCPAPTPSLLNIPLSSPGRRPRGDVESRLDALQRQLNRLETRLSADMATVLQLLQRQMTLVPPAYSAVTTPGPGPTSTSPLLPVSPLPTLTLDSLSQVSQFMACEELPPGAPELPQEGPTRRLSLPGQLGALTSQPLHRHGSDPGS

The first test addresses Voltage-gated inwardly rectifying potassium channel KCNH2 (Homo sapiens) (UniProt Q12809). In words: Human Ether-a-go-go-Related Gene (hERG) channel small molecule antagonists: fluorescence cell-based qHTS assay (AID 1671200).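 As to activity change, negative = inhibition: hERG-expressing U2OS cells given a thallium stimulus after FluxOR II dye loading.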 Conditions: hERG-U2OS cells, FluxOR thallium flux fluorescence; series mostly up to 76.8 µM; activity change, negative = inhibition: at the top concentration. The method, boiled down:
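Channel function was assessed by thallium flux. Cells seeded the previous day and kept at 37 C took up FluxOR II dye over 1 h in the dark at room temperature, then sat another 10 min before stimulation.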
On to `NC1CCCCC1N` (centres undefined), for which the Potency result was “inactive”. `CC[N+](CC)(CC(=O)Nc1c(C)cccc1C)Cc1ccccc1`: the Potency is 24.5 µM (active) and inactive. On to `COc1ccccc1[N+](=O)[O-]`, for which the Potency entry is “inactive”. Same read-out and setting: the entry for `NC(=O)c1ncn([C@@H]2O[C@H](CO)[C@@H](O)[C@H]2O)n1` is “inactive”.

`Cc1ccc([N+](=O)[O-])cc1N`: the Potency result was “inactive”. Regarding `N[C@@H](Cc1cc(I)c(Oc2ccc(O)c(I)c2)c(I)c1)C(=O)O`, the Potency entry was “inactive”. On to `CCOC(=O)CC(=O)OCC`, for which the Potency entry was “inactive”. In the case of `CC(=O)OCc1ccc2c(c1)OCO2`, the Potency result was “inactive”. Take `C=C(CC(=O)O)C(=O)O`: the Potency result is “inactive”. On to `CC(CN1c2ccccc2Sc2ccccc21)N(C)C` (centres undefined), for which the Potency is 22.1 µM (active) and 21.9 µM (active) and 21.3 µM (active).

On to `COc1ccc([C@@H]2CC(=O)c3c(O)cc(O[C@@H]4O[C@H](CO[C@@H]5O[C@@H](C)[C@H](O)[C@@H](O)[C@H]5O)[C@@H](O)[C@H](O)[C@H]4O)cc3O2)cc1OC`, for which the Potency entry was “inactive”. `CCc1cccc(O)c1`: the Potency entry was “inactive”. Turning to `Cc1ncc(CO)c(CO)c1O`, the Potency result was “inactive”.

Regarding `Clc1cccc(Cl)c1NC1=NCCN1`, the Potency entry was “inactive”. Take `CCCCC(CC)COC(=O)c1ccc(C(=O)OCC(CC)CCCC)cc1` (centres undefined): the Potency entry is “inactive”. Turning to `CC(C)(CO)CO`, the Potency entry was “inactive”.

For `CO[Si](CCCNCCN)(OC)OC`, the Potency result is “inactive”. In the case of `C=C1C[C@]23C[C@@]1(O)CC[C@H]2[C@@]12C=C[C@H](O)[C@@](C)(C(=O)O1)[C@H]2[C@@H]3C(=O)O`, the Potency result was “inactive”.

In the case of `CC(=O)c1nccs1`, the Potency result was “inactive”. For `Cc1ccccc1Cl`, the Potency result was “inactive”. As to `CCN(CC)CCNC(=O)c1ccc(N)cc1`, the Potency result is “inactive”.

Turning to `O=c1c(O)c(-c2ccc(O)c(O)c2)oc2cc(O)cc(O)c12`, the Potency entry was “inactive”. For `CC(C)c1ccc(C(C)C)cc1`, the Potency entry is “inactive”. Turning to `O=C(c1ccccc1)c1ccc(O)c(O)c1O`, the Potency result was “inactive”.

As for `Oc1ccc(Cc2ccccc2O)cc1`, the Potency result was “inactive”. On to `CCn1cc(C(=O)O)c(=O)c2cc3c(cc21)OCO3`, for which the Potency result is “inactive”.

For `NCCNCCNCCN`, the Potency entry was “inactive”. Consider `Nc1nc(N)c2nc(-c3ccccc3)c(N)nc2n1`, for which the Potency entry was “inactive”. For `OCCOCCOCCOCCOCCO`, the Potency result is “inactive”. Turning to `O=[N+]([O-])c1ccccc1C(F)(F)F`, the Potency result is “inactive”. Take `COCN(COC)c1nc(N(COC)COC)nc(N(COC)COC)n1`: the Potency entry is “inactive”.

`Nc1cccc(N)n1`: the Potency result was “inactive”. Consider `CC(C)(C)NC[C@H](O)COc1nsnc1N1CCOCC1`, for which the Potency entry is “inactive”. The same measure, in the same setting: under `Cc1ccncc1` stands “inactive”; under `CC(=O)OC[C@H]1O[C@@](COC(C)=O)(O[C@H]2O[C@H](COC(C)=O)[C@@H](OC(C)=O)[C@H](OC(C)=O)[C@H]2OC(C)=O)[C@@H](OC(C)=O)[C@@H]1OC(C)=O`, “inactive”; under `CCOC(=O)c1ccc(O)cc1`, “inactive”.

In another test the target is Cytochrome P450 3A4 (Homo sapiens) (UniProt P08684). Put plainly: Cytochrome P450 Family 3 Subfamily A Member 4 (CYP3A4) small molecule antagonists: luciferase reporter qHTS assay (AID 1671201). As to conditions: P450-Glo CYP3A4 enzyme, luciferin luminescence, 1 h; series mostly up to 115 µM; activity change, negative = inhibition: at the top concentration. The method, boiled down: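 Compounds in DMSO were pin-transferred onto CYP3A4 enzyme-substrate mix and held 10 min at room temperature. NADPH regenerating solution started the reaction for 1 h; luciferin detection reagent stopped it, and luminescence was read after 20 min.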
Chain of Cytochrome P450 3A4 (Homo sapiens) (P08684 whole entry, looked up): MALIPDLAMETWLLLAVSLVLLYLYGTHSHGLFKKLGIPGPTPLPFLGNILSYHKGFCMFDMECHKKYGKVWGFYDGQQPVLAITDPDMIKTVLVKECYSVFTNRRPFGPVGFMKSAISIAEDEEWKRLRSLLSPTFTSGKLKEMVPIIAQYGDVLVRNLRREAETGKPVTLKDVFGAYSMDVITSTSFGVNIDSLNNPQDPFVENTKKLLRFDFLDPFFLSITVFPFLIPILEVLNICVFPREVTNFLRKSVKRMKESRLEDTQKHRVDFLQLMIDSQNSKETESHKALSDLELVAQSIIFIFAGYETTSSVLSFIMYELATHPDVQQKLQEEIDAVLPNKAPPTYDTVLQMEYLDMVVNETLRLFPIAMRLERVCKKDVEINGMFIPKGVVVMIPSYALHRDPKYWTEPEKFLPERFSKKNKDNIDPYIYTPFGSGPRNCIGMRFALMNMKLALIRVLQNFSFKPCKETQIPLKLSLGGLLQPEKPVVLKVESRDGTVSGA
For the compound `Brc1ccc(Oc2ccc(Br)cc2)cc1`, the Potency entry was “inactive”. For the compound `COc1ccccc1[N+](=O)[O-]`, the Potency result was “inactive”.

Consider `NC(=O)c1ncn([C@@H]2O[C@H](CO)[C@@H](O)[C@H]2O)n1`, for which the Potency result was “inactive”. Same read-out and setting: the entry for `CCOC(=O)CC(=O)OCC` is “inactive”.

As to `CC(=O)OCc1ccc2c(c1)OCO2`, the Potency is 20.1 µM (active) and 39.9 µM (active). Regarding `CC(COCC(C)OC(=O)c1ccccc1)OC(=O)c1ccccc1` (centres undefined), the Potency entry was “inactive”. Same read-out and setting: under `CC(CN1c2ccccc2Sc2ccccc21)N(C)C` (centres undefined) stands “inactive”. Regarding `COc1ccc([C@@H]2CC(=O)c3c(O)cc(O[C@@H]4O[C@H](CO[C@@H]5O[C@@H](C)[C@H](O)[C@@H](O)[C@H]5O)[C@@H](O)[C@H](O)[C@H]4O)cc3O2)cc1OC`, the Potency entry was “inactive and 21.7 µM (active)”. As for `CCc1cccc(O)c1`, the Potency entry is “inactive”. Still for that read-out and setting: under `Cc1ncc(CO)c(CO)c1O` stands “inactive”. Still for that read-out and setting: the entry for `CCCCC(CC)COC(=O)c1ccc(C(=O)OCC(CC)CCCC)cc1` (centres undefined) is “inactive”. As to `CC(C)(CO)CO`, the Potency result is “inactive”.

In the case of `CO[Si](CCCNCCN)(OC)OC`, the Potency entry is “inactive”. As to `CC(=O)c1nccs1`, the Potency result is “inactive”.

Turning to `Cc1ccccc1Cl`, the Potency entry is “inactive”.

On to `CC(C)c1ccc(C(C)C)cc1`, for which the Potency entry is “inactive”. Regarding `O=C(c1ccccc1)c1ccc(O)c(O)c1O`, the Potency entry was “inactive”. As for `Oc1ccc(Cc2ccccc2O)cc1`, the Potency entry was “inactive”. In the case of `CCn1cc(C(=O)O)c(=O)c2cc3c(cc21)OCO3`, the activity change, negative = inhibition is -0.272% [at 23.6 µM] (inactive). As for `O=[N+]([O-])c1ccccc1C(F)(F)F`, the Potency result is “inactive”.

On to `COCN(COC)c1nc(N(COC)COC)nc(N(COC)COC)n1`, for which the “activity change, negative = inhibition” value is -20% (inactive).

Consider `Nc1cccc(N)n1`, for which the Potency result is “inactive”. The same measure, in the same setting: under `Cc1ccncc1` stands “inactive”.
